Screens deposited in PubChem BioAssay by National Center for Advancing Translational Sciences (NCATS).
The list is not random: actives were taken first. Their share in the collection is about 4.6%.
VACV mCherry inh: qHTS for Stage-Specific Inhibitors of Vaccinia Orthopoxvirus: mCherry Reporter Primary qHTS. Vaccinia virus mCherry reporter infection, fluorescence. Potency, µM (series often up to 36.5 µM), inactives show top-dose activity change, negative = inhibition, actives largely listed as inhibitors. 310,000 tested, 0.63% active. AID 720579, 2013; calls by dose curve; tested in A549 cells; further: potency means the concentration at half of the fitted maximal effect; on the % scale 0 is the no-effect control and ±100 the full control effect; nearly all actives have a fitted effect of over 35% in size
HCV inhibitor: qHTS Assay for Inhibitors of Hepatitis C Virus (HCV). Huh7.5.1 HCVcc-Cre infection, luciferase reporter, 44 h. Potency, µM (doses to about 41.8 µM), without a hit: at the highest dose activity change, negative = inhibition, usual class: inhibitors. 340,000 tested, 3.4% active. AID 651820, 2012; further: potency means the concentration at half of the fitted maximal effect; on the % scale 0 is the no-effect control and ±100 the full control effect
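Whole-lifecycle infectious HCVcc-Cre system; cells 1,000/well, compound then virus (~0.5 moi) added 4 h after plating, 44 h culture. Luciferase read 15 sec following 15 min substrate incubation, room temp.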
LASV entry inh: qHTS for Inhibitors of binding or entry into cells for Lassa Virus | Lassa virus pseudotype entry inhibition, cell reporter | Potency, µM (top dose mostly 37.9 µM), without a hit: at the top dose activity change, negative = inhibition, most hits filed as inhibitors | 300,000 tested, 1.2% active | AID 540256, 2011; calls by dose curve; tested in HEK293 cells; further: potency means the concentration at half of the fitted maximal effect; on the % scale 0 is the no-effect control and ±100 the full control effect; nearly all actives have a fitted effect of over 50% in size
VACV Venus inh: qHTS for Stage-Specific Inhibitors of Vaccinia Orthopoxvirus: Venus Reporter Primary qHTS | Vaccinia virus Venus reporter expression, fluorescence | Potency, µM (titrated, usually from 36.5 µM), for inactives: at the top dose activity change, negative = inhibition, actives largely listed as inhibitors | 330,000 tested, 0.46% active | AID 720580, 2013; calls by dose curve; tested in A549 cells; further: potency means the concentration at half of the fitted maximal effect; on the % scale 0 is the no-effect control and ±100 the full control effect; nearly all actives have a fitted effect of over 30% in size
Marburg entry inh: qHTS for inhibitors of binding or entry into cells for Marburg Virus | Marburg virus pseudotyped entry inhibition, cell reporter | Potency, µM (series often up to 37.8 µM), inactives show at the top dose activity change, negative = inhibition, usual class: inhibitors | 300,000 tested, 1.8% active | AID 540276, 2011; calls by dose curve; tested in HEK293 cells; further: potency means the concentration at half of the fitted maximal effect; on the % scale 0 is the no-effect control and ±100 the full control effect
G2M arrest HeLa: Cell cycle validation with wells to cells screening paradigm | shares compounds with Marburg entry inh | HeLa cell cycle G2/M arrest, Hoechst DNA content imaging | Potency, µM, hits mostly inhibitors | 25 tested, 60% active
WI-38 tox: High Content Assay for Compounds that inhibit the Assembly of the Perinucleolar Compartment: WI-38 Cytotoxicity. 120 tested, under 10 active. WI-38 normal lung fibroblasts, ATPLite luminescence ATP viability, 24 h. shares compounds with Marburg entry inh. Potency, µM (titrated, usually from 46.1 µM), for the others: at the top dose activity change, negative = cytotoxicity, hits mostly inhibitors
PNC inh conf: High Content Assay for Compounds that inhibit the Assembly of the Perinucleolar Compartment: Confirmation of PNC Inhibition; PC3M PTB-GFP, PNC prevalence imaging, 16 h; Potency, µM (titrated, usually from 46.1 µM), for the others: at the top dose activity, negative = PNC inhibition, actives largely listed as inhibitors; 120 tested, 50% active; AID 2730, 2010; shares compounds with Marburg entry inh
PC3M caspase: High Content Assay for Compounds that inhibit the Assembly of the Perinucleolar Compartment: PC3M Caspase 3/7 Activation; AID 2731, 2010; PC3M-GFP caspase 3/7 activation, luminescence, 24 h; shares compounds with Marburg entry inh; 120 tested, under 10 active; activity change, positive = activation, % at 46.1 µM
Numbers without * were called inactive; i = inactive; ? = inconclusive; · = no result given; [ ] = remark or other dose. Unless noted, the call rests on the fitted dose curve; in most records, active means well fitted curve in the direction sought with a large enough effect; inconclusive means small, poorly fitted or top-dose-only effect, or another doubt; inactive means no such curve, though single readings can be large; an effect the other way counts as inactive or inconclusive.

SMILES | VACV mCherry inh | HCV inhibitor | LASV entry inh | VACV Venus inh | Marburg entry inh | WI-38 tox | PNC inh conf | PC3M caspase | others
C/C(=N/OCO/N=C(/C)c1ccc(F)cc1)c1ccc(F)cc1 | -19% | 1% | 3.2µM* | -3% | ? | 20% | 22µM* | 1
Cc1cc(C)cc(C(=O)C[n+]2cccc(Br)c2)c1 | i | · | · | -14% | · | · | · | ·
COc1cc(/C=C(/C#N)C(=O)Nc2ccccc2)ccc1OCc1ccc(C(=O)O)cc1 | -2% | -3% | · | -13% | · | · | · | ·
C=C(C)[C@H]1Cc2c(ccc3c2O[C@@H]2COc4cc(OC)c(OC)cc4[C@@H]2C3=O)O1 | · | · | 2.3µM* | · | 0.58µM* | · | · | · | G2M arrest HeLa=0.63*
Cc1ccc(NC(=O)CSc2nc(=O)n(Cc3cccnc3)c3c2CCC3)cc1F | -24% | · | -4%[46.1 µM] | -18% | · | · | · | ·
C/C(N)=C(/C#N)C(=O)COC(=O)c1cc(C)n(-c2ccc(F)cc2)c1C | ? | ? | ? | 27% | 2µM* | -4% | 13µM* | -9
COC(=O)c1c(C(=O)OC)c2c3ccccc3cc(C3CC3)n2c1C(=O)OC | · | · | · | · | 12%[14.2 µM] | · | · | ·
CC(=O)c1ccc(F)c(-c2cc(C)cc3c2OC(CNC(=O)Cc2ccc4c(c2)OCO4)C3)c1 (configuration not stated) | -7% | · | · | -7% | · | · | · | ·
COc1ccc([C@H]2SCC(=O)Nc3c2c(=O)[nH]n3C2CCCCC2)cc1 | · | · | · | · | 0% | · | · | ·
CC(=O)c1c(C)cc(C)c(CSc2nc(C)cc(=O)[nH]2)c1C | -30% | -5% | -14% | -4% | ? | 0% | ? | -4
O=C(Nc1cccc(S(=O)(=O)N2CCCCCC2)c1)c1ccc2c(c1)OCO2 | -24% | ? | ? | ? | ? | -14% | -30% | -8
COc1cccc(/C=N/NC(=O)c2cc3c(OC)c(OC)ccc3[nH]2)c1OC | -7% | ? | ? | -25% | ? | -16% | ? | -9
O=C(NCCc1csc(-c2ccc(F)cc2)n1)c1cccs1 | -9% | · | -3%[46.1 µM] | 5% | · | · | · | ·
O=C(Nc1ccc(C(=O)OCc2cc(=O)n3c4c(sc3n2)CCCC4)cc1)c1ccc(Cl)cc1 | -12% | · | ? | -8% | · | · | · | ·
Cc1cc(F)ccc1N1CCC(N2CCN(C(C)C)C(CCO)C2)CC1 (configuration not stated) | -5% | ? | -24% | -9% | ? | · | · | ·
C[C@]12CC[C@@H]3c4ccc(O)cc4CC[C@H]3[C@@H]1CC[C@@H]2O | -6% | -6%[8.37 µM] | ? | -19% | ? | · | · | · | G2M arrest HeLa=10*
Cc1c(C#N)c(N)nc2c3c(sc12)NC(=O)CC3c1ccc(F)cc1 (configuration not stated) | -8% | -2% | 15% | -10% | ? | -12% | -10% | -6
COc1cc2c(cc1O)CCC1C2CC[C@]2(C)[C@@H](O)CC[C@@H]12 (some centres not stated) | · | · | · | · | ? | · | · | · | G2M arrest HeLa=1.1*
Cc1sc2nc(C3CC3)nc(SCC(=O)N3c4ccccc4CC3C)c2c1C (configuration not stated) | · | 11µM* | 1.8µM* | · | 4.1µM* | -1% | 7.1µM* | -1
COc1cc(OC)c(/C=C2/C(=O)Nc3ccccc32)c(OC)c1 | · | · | ? | · | 0.89µM* | · | · | · | G2M arrest HeLa=2*
CCC(C)NC(=O)C(=O)Nc1c2c(nn1-c1ccccc1)CS(=O)(=O)C2 (configuration not stated) | -8% | · | -8%[46.1 µM] | -12% | · | · | · | ·
O=C(N/N=C/c1ccc(F)cc1)c1c(O)c2ccccc2[nH]c1=O | -10% | 20% | -2% | 1% | 17% | · | · | ·
O=c1c2ccccc2nnn1CSc1ccc2ccccc2n1 | -16% | 4% | -1% | -6% | 13% | 19% | ? | -8
Cc1ccc(NC(=S)NCCc2ccc(S(N)(=O)=O)cc2)cc1C | -9% | ? | -1% | -9% | -14% | -5% | 32% | -4
CCc1ccc(-n2c(=O)c3c4c(sc3n(CC(=O)NCCCOC)c2=O)CCC4)cc1 | -9% | · | 4%[46.1 µM] | -10% | 12%[46.1 µM] | · | · | ·
SMILES | VACV mCherry inh | HCV inhibitor | LASV entry inh | VACV Venus inh | Marburg entry inh | WI-38 tox | PNC inh conf | PC3M caspase | others
CCCCN(C)CC(O)Cn1cc(/C=C/C(=O)c2ccc(Br)cc2)c2ccccc21 (configuration not stated) | -5% | · | ? | -18% | ? | · | · | ·
O=C(Nc1ccc(-c2ccccc2)cc1)c1ccccc1 | · | -12% | · | · | · | · | · | ·
CC(C)CNC(=O)CSc1nnc(-c2cccc(S(=O)(=O)N3CCCCC3)c2)o1 | ? | 4% | -7% | ? | -5%[46.1 µM] | -9% | -22% | -7
CSc1nc(-c2ccc(C)cc2)nc(C(Cl)Cl)n1 | · | 3.2µM* | ? | · | ? | -13% | 13µM* | ?
Cc1ccc(C)c(NC(=O)Cn2c(=O)nc(-c3ccccc3)c3ccccc32)c1 | -24% | · | ? | -20% | · | · | · | ·
Clc1ccc(-n2cccc2CN2CCc3nnc(Cc4ccccc4)n3CC2)nc1 | i | · | · | -11% | · | · | · | ·
COc1ccc(-n2c(SC(C)C(=O)Nc3ncc(Cl)cc3Cl)nc3ccccc32)cc1 (configuration not stated) | ? | ? | 0.25µM* | -7% | ? | ? | 3.2µM* | 4
O=C(N/N=C/c1ccccc1O)c1cccc(C(F)(F)F)c1 | 3.5µM* | 4µM* | ? | ? | 5.6µM* | -7% | 28µM* | 0
COc1ccc(-c2ccc(C(=O)N(C)Cc3csc(C)n3)c(N3CCC(N4CCc5ccccc5C4)CC3)n2)cc1 | -9% | · | · | 10% | · | · | · | ·
Cc1cc(CN2CCCC(C(=O)Nc3ccc(-c4nc5ccccc5[nH]4)cc3)C2)n[nH]1 (configuration not stated) | -12% | -15% | -2%[46.1 µM] | -27% | ? | · | · | ·
COc1ccc(Cc2nnc(N/N=C/c3ccc(O)cc3)[nH]c2=O)cc1OC | 1.1µM* | 0.89µM* | ? | ? | ? | ? | ? | -2
